Most compounds without a hit are left out; they make up all but 2.4% or so of the library.
NSD2 inh – NSD2 (human) methyltransferase inhibition; hit rate 0.54% among 310,000; inhibition, % at 12.5 µM; O96028; NSD2 peptide methylation, AlphaScreen, 120 min
Wnt bcat act – activates Wnt/beta-catenin signaling in a reporter cell assay; activator, plate reader; activation, % at 9.35 µM; hit rate 1.2% among 300,000; AID 743398; in the data active = activation above about 30%, passing the limit was not always enough
INS-1E GSIS act – GLuc luminescence reporter in INS-1E cells, primary screen for activators of glucose-dependent secretion of insulin. INS-1E GLuc reporter insulin secretion, 2-3 h. activation, % at 16.6 µM. hit rate 0.61% among 370,000. AID 743287;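 active = lowest replicate activation of at least 40%, so every replicate reaches that level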
DYRK1A inh – blocks rat Dyrk1A kinase activity. Q63470. ADP-Glo luminescence, NFATc1 peptide. inhibition, % at 12.5 µM. hit rate 0.43% among 310,000
miR-122 sensor – blocks miR-122 activity in Huh7 sensor cells. Huh7 miR-122 Renilla luciferase sensor, 48 h; neutral wells = 0, positive control = 100. activation (reporter increase), % at 12.5 µM. hit rate 0.3% among 340,000. AID 602342;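 active = mean replicate activation score at least 90 and every replicate individually at or above 90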;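 also: higher luciferase means less miR-122 activity so hits act as miR-122 inhibitors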
MITF act – increases MITF-driven TRPM1 promoter luciferase signal; hit rate 0.75% among 300,000; AID 588334; SK-MEL-5 TRPM1-promoter luciferase, 24 h; % of positive control, neutral wells = 0; activation, % at 12.5 µM;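 active = mean activation of at least 80% with every replicate also reaching 80%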
Hits are given with their value. Rule as the data show it, unless noted: active = inhibition above about 50%; inactive = the rest.

What do the screens show for `Cc1ccc2c(c1)cc(CN(Cc1ccco1)C(=O)N1CCOCC1)c1nnnn12`?
NSD2 inh: inactive; Wnt bcat act: inactive; INS-1E GSIS act: inactive; DYRK1A inh: inactive; miR-122 sensor: inactive; MITF act: inactive

Results for CCOc1ccc(N=C(C)C2=C(O)c3ccccc3C2=O)cc1 ?
NSD2 inh: inactive; Wnt bcat act: 38.9; DYRK1A inh: inactive

How did CCOc1ccc(C(=O)Nc2cc(C)on2)cc1 do in these assays?
NSD2 inh: inactive; Wnt bcat act: inactive; DYRK1A inh: inactive; miR-122 sensor: inactive; MITF act: inactive

What do the screens show for `Oc1c(C(Nc2cccc(C(F)(F)F)c2)c2ccncc2)ccc2cccnc12` (stereo not drawn)?
Wnt bcat act: 53; INS-1E GSIS act: inactive; DYRK1A inh: inactive; MITF act: inactive

Results for CO[C@@H]1CN(C)C(=O)c2cc(NC(=O)Nc3ccccc3F)ccc2OC[C@@H](C)N(Cc2ccccc2C(=O)O)C[C@H]1C ?
INS-1E GSIS act: inactive

Results for COc1ccc2[nH]cc(CCNC(=O)C3CC(=O)N(c4ccc(Cl)cc4)C3)c2c1 (stereo not drawn) ?
NSD2 inh: inactive; Wnt bcat act: inactive; INS-1E GSIS act: inactive; DYRK1A inh: inactive; miR-122 sensor: inactive; MITF act: inactive

How did CCN(CC)C(=O)C1CCN(Cc2cn(C)nc2-c2ccc(Oc3ccccc3)cc2)CC1 do in these assays?
NSD2 inh: inactive; Wnt bcat act: 54; INS-1E GSIS act: inactive; DYRK1A inh: inactive; MITF act: inactive

How did O=C(Nc1ccccc1F)Nc1ccc([N+](=O)[O-])cc1Cl do in these assays?
NSD2 inh: inactive; Wnt bcat act: 43; INS-1E GSIS act: inactive; DYRK1A inh: inactive; MITF act: inactive

Results for COC(=O)c1c(NC(=O)c2ccc(C)o2)sc2c1CCCCC2 ?
NSD2 inh: inactive; Wnt bcat act: 52; INS-1E GSIS act: inactive; DYRK1A inh: inactive; miR-122 sensor: inactive

Results for C[C@@H]1CN([C@H](C)CO)C(=O)c2cc(C#Cc3ccccc3)cnc2O[C@@H]1CN(C)CC1CCOCC1 ?
INS-1E GSIS act: inactive; miR-122 sensor: inactive

How did Cc1ccc(CNc2ccc3c(c2)ncn3C)cc1 do in these assays?
NSD2 inh: inactive; Wnt bcat act: 41; INS-1E GSIS act: inactive; DYRK1A inh: inactive; miR-122 sensor: inactive; MITF act: inactive

What do the screens show for `O=C(CN1CCN(Cc2ccc(Cl)cc2)CC1)N/N=C/c1cccs1`?
NSD2 inh: inactive; Wnt bcat act: inactive; INS-1E GSIS act: inactive; DYRK1A inh: inactive; miR-122 sensor: inactive

What do the screens show for `c1ccc2c(c1)-c1nc3ccccc3cc1C2N1CCCCC1` (stereo not drawn)?
NSD2 inh: inactive; Wnt bcat act: inactive; INS-1E GSIS act: inactive

Results for CCC(C)(CC(=O)Nc1nccs1)c1ccccc1 (stereo not drawn) ?
NSD2 inh: inactive; Wnt bcat act: inactive; INS-1E GSIS act: 40.6; DYRK1A inh: inactive; miR-122 sensor: inactive; MITF act: inactive

Results for COCC(=O)Nc1ccc2c(c1)[C@@H]1C[C@@H](CC(=O)OC)O[C@H](CO)[C@@H]1O2 ?
INS-1E GSIS act: inactive; miR-122 sensor: inactive

Results for c1ccc(Nc2scc(-c3ccccc3)[n+]2Cc2ccco2)cc1 ?
NSD2 inh: inactive; Wnt bcat act: 52.6; INS-1E GSIS act: inactive; DYRK1A inh: inactive; MITF act: inactive

How did Cc1cc(C)c2c(N)c(C(=O)N/N=C/c3cccs3)sc2n1 do in these assays?
NSD2 inh: inactive; Wnt bcat act: 45; miR-122 sensor: inactive

How did CC(C)N(Cc1nccn1C)C(=O)CCc1nnc(CCCc2ccccc2)o1 do in these assays?
NSD2 inh: inactive; Wnt bcat act: 69; INS-1E GSIS act: inactive; DYRK1A inh: inactive; MITF act: inactive

Results for COc1cccc2oc3ccc(C#Cc4ccccn4)cc3c(=O)c12 ?
Wnt bcat act: 39.5; INS-1E GSIS act: inactive; DYRK1A inh: inactive; miR-122 sensor: inactive; MITF act: inactive

How did Cc1ccc(C(=O)NC(=S)Nc2ccc(-c3cc4ccccc4oc3=O)cc2)c(C)c1 do in these assays?
NSD2 inh: inactive; Wnt bcat act: inactive; DYRK1A inh: inactive; miR-122 sensor: inactive; MITF act: inactive

What do the screens show for `O=C(CN1CCOCC1)NCC[C@H]1CC[C@H](NS(=O)(=O)c2ccc(F)cc2)[C@H](CO)O1`?
INS-1E GSIS act: inactive; miR-122 sensor: inactive

What do the screens show for `CNc1nc(Sc2cccc(C(F)(F)F)c2)cc(C(F)(F)F)n1`?
NSD2 inh: inactive; Wnt bcat act: inactive; INS-1E GSIS act: inactive; DYRK1A inh: inactive; miR-122 sensor: inactive

Source: PubChem BioAssay
